Shown are actives, neighbours in structure and some others; about 0.41% of the full set was active somewhere.
GAA spleen mod: qHTS Assay for Inhibitors and Activators of Human alpha-Glucosidase From Spleen Homogenate; Lysosomal alpha-glucosidase (Homo sapiens), P10253; human spleen homogenate, 4-MU-alpha-glucoside fluorescence; Potency, µM (top dose mostly 79.9 µM), hits mostly inhibitors; 240,000 compounds, 0.006% hits; AID 2112, 2009
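AC50 values come from Hill-equation fits of concentration-response data, normalized to no-enzyme and full-activity controls. Enzyme source: 1 ug human spleen homogenate; 1 mM fluorogenic 4-MU glucoside, pH 5.0 citrate buffer, 37 C, 40 min.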
GLA spleen mod: qHTS Assay for Inhibitors and Activators of Human alpha-Galactosidase From Spleen Homogenate. human spleen homogenate, 4MU-alpha-Gal fluorescence, 40 min. AID 2107, 2009. 240,000 compounds, 0.008% hits. Potency, µM (top dose mostly 80 µM), actives largely listed as inhibitors
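Human spleen homogenate (1 ug) was the enzyme source, with 4-methylumbelliferyl-alpha-D-galactopyranoside (1 mM final) in pH 5.0 citrate buffer with 0.01% Tween-20. Compounds were titrated; after 40 min at 37C, NaOH/glycine stop, 4-MU fluorescence read; AC50 from Hill fits.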
GAA glycogen mod: qHTS Assay for Inhibitors and Activators of Human alpha-Glucosidase Cleavage of Glycogen; Lysosomal alpha-glucosidase (Homo sapiens), P10253; recombinant GAA, glycogen substrate, Amplex Red glucose oxidase fluorescence; Potency, µM (series often up to 76.4 µM), hits mostly inhibitors; 300,000 compounds, 0.38% hits; AID 2100, 2009;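 also: the screen sought inhibitors and activators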
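Natural-substrate format: glycogen cleavage by 4 nM human enzyme, glucose read by Amplex Red coupling (Ex 573, Em 610 nm). Normalized to enzyme and no-enzyme controls.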
GLA inh pH 4.5: qHTS Assay for Inhibitors of Human alpha-Galactosidase at pH 4.5; purified enzyme, 4-MU-alpha-Gal fluorescence, pH 4.5; 230,000 tested, under 10 active; activity change, negative = inhibition, % at 105 µM
Target sequence (P06280 whole entry, looked up): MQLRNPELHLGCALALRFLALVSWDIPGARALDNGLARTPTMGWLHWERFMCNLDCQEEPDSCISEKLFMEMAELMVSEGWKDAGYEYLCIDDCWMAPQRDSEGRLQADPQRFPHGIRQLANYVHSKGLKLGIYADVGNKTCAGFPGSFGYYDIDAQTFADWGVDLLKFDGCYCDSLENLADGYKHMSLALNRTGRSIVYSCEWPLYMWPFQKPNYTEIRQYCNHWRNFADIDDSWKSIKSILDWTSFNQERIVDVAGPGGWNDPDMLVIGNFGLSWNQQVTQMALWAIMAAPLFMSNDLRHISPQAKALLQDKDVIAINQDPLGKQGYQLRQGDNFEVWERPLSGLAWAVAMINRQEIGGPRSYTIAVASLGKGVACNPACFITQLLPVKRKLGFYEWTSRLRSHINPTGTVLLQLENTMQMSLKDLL
GAA inh: qHTS Assay for Inhibitors of Human alpha-Glucosidase as a Potential Chaperone Treatment of Pompe Disease. purified human GAA, 4-MU-alpha-glucoside fluorescence. Potency, µM (series often up to 76.9 µM), most hits filed as inhibitors. 200,000 compounds, 0.005% hits. AID 1466, 2008
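AC50 values come from Hill fits of compound titrations (up to 77 uM) against 4 nM human enzyme. Substrate 4-methylumbelliferyl-alpha-D-pyranoside at 400 uM, pH 5.0 citrate buffer, 20 min room temperature; fluorescence Ex 365/Em 440 after alkaline stop.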
N370S GC: qHTS Assay for Inhibitors and Activators of N370S glucocerebrosidase as a Potential Chaperone Treatment of Gaucher Disease; N370S GC spleen homogenate, 4MU-glucoside fluorescence; 330,000 compounds, 0.092% hits; Potency, µM (titrated, usually from 59.4 µM), most hits filed as inhibitors
Large screens that a line does not name were inactive. Calls follow the shape of the dose curve; as a rule, active = well fitted curve in the direction sought with a large enough effect; inconclusive = small, poorly fitted or top-dose-only effect, or another doubt; inactive = no such curve, though single readings can be large; an effect the other way counts as inactive or inconclusive.

COC(=O)[C@@H]1CC[C@H](C)[C@@H](c2ccc(C)cc2)N1C(=O)c1ccc(/C=N\OC[C@@H](C)[C@H](OCc2ccccc2)C(C)C)cc1	none (no result: GAA glycogen mod, GLA inh pH 4.5, GAA inh)
NCCc1ccc(O)c(O)c1	GAA glycogen mod 2µM
Cc1ccccc1Nc1c(-c2ccccc2O)nc2sccn12	GAA glycogen mod 11µM (no result: GAA spleen mod, GLA spleen mod, GLA inh pH 4.5, GAA inh, N370S GC)
CSCC[C@H](NC(=O)CNC(=O)CNC(=O)[C@H](CO)NC(=O)[C@H](CCCNC(=N)N)NC(=O)[C@H](CO)NC(=O)[C@H](CC(C)C)NC(=O)[C@H](CC(C)C)NC(=O)CNC(=O)[C@H](C)NC(=O)[C@H](CC(C)C)NC(=O)[C@H](CCCNC(=N)N)NC(=O)[C@H](Cc1cnc[nH]1)NC(=O)[C@@H](NC(=O)[C@@H](N)C(C)C)[C@@H](C)O)C(=O)N[C@H](C(=O)N[C@@H](CCCCN)C(=O)N[C@@H](CO)C(=O)N[C@@H](CC(N)=O)C(=O)N[C@@H](Cc1ccccc1)C(=O)N[C@H](C(=O)N1CCC[C@H]1C(=O)N[C@H](C(=O)N[C@@H](CC(N)=O)C(=O)N[C@H](C(=O)NCC(=O)N[C@@H](CO)C(=O)N[C@@H](CCCCN)C(=O)N[C@@H](C)C(=O)N[C@@H](Cc1ccccc1)C(N)=O)C(C)C)[C@@H](C)O)C(C)C)C(C)C	none (no result: GAA glycogen mod, GLA inh pH 4.5, GAA inh)
C/C(O)=C\c1nc2ccccc2oc1=O	GAA glycogen mod 10µM
COc1cc(/C=N/N=C(N)N)ccc1OCc1ccc(Cl)cc1	N370S GC 7.9µM
NNC(=O)c1nn(-c2ccc(Cl)cc2)cc1O	GAA glycogen mod 28µM
CC(=O)N1CCN(S(=O)(=O)c2ccc3c(c2)CC(=O)N3)CC1	GAA glycogen mod 12µM (no result: GAA spleen mod, GLA spleen mod, GLA inh pH 4.5, GAA inh, N370S GC)
COc1ccccc1N1C(=O)N(C(C)=O)C2C1Nc1ccccc1N2C (configuration not stated)	GAA glycogen mod 35.5µM
COC(=O)c1c(C)sc(-c2c(-c3ccc4c(c3)OCCO4)[nH]c3c2c(=O)n(C)c(=O)n3C)c1O	none (no result: GAA spleen mod, GLA spleen mod, GLA inh pH 4.5, GAA inh, N370S GC)
CCc1cccc(C)c1Nc1c(-c2cccs2)nc2nc(C)cc(C)n12	none (no result: GAA spleen mod, GLA spleen mod, GLA inh pH 4.5, GAA inh, N370S GC)
CC1=C(C(=O)Nc2cccnc2)C(c2ccc(Cl)cc2)n2nc(SCc3ccccc3)nc2N1 (configuration not stated)	GAA glycogen mod 25.1µM (no result: GAA spleen mod, GLA spleen mod, GLA inh pH 4.5, GAA inh, N370S GC)
CCCCC[C@H](O)/C=C/[C@H]1OC(O)C[C@H](O)[C@@H]1C/C=C\CC(=O)O (some centres not stated)	none (no result: GAA glycogen mod, GAA inh)
Cc1ccc(Nc2cc(C)nc(NCc3ccccc3)n2)cc1	none
O=c1oc2ccc(Cl)cc2nc1/C=C(\O)c1cccs1	GAA glycogen mod 6.3µM (no result: GAA inh)
Cc1ccc(C)c(S(=O)(=O)Nc2ccc(O)cc2)c1	GAA glycogen mod 12µM
O=C(O)COCC(=O)N1CCN(C2c3ccccc3-c3ccccc32)CC1	none (no result: GAA inh)
Nc1cc(Cl)c(N)c(Cl)c1	none (no result: GAA glycogen mod, GLA inh pH 4.5, GAA inh)
CC(CCc1ccccc1)NC(=O)CN1CCN(c2ccc(O)cc2)CC1 (configuration not stated)	GAA glycogen mod 4.4µM, GAA inh inconclusive
CCOC(=O)Cc1csc(NC(=O)NC2(C(F)(F)F)Oc3ccc(Cl)cc3O2)n1 (configuration not stated)	GAA glycogen mod 11µM
CCN(C(=O)CN1CCC(C)CC1)c1c(N)n(Cc2ccccc2)c(=O)[nH]c1=O	none (no result: GAA spleen mod, GLA spleen mod, GAA glycogen mod, GLA inh pH 4.5, GAA inh)
CC(C)OCCCn1c(=O)c2ccccc2n2c(CCC(=O)N3CCN(c4ccccn4)CC3)nnc12	N370S GC 20µM (no result: GAA spleen mod, GLA spleen mod, GLA inh pH 4.5, GAA inh)
CNc1nc2c3ccccc3n(C(C)=O)c2s1	GAA glycogen mod 25µM
CCOc1ccc(OCCC(=O)OCC(=O)Nc2cc(C)nn2-c2ccccc2)cc1	none (no result: GAA spleen mod, GLA spleen mod, GAA glycogen mod, GLA inh pH 4.5, GAA inh)
Cc1cc(Nc2ccccc2)n(-c2ccccc2)n1	GAA glycogen mod 12.5µM
COc1ccc(OC)c(Cc2nnc(CCC(=O)NC(C3CC3)C3CC3)o2)c1	none
Cc1oc(-c2ccc(Cl)cc2)nc1CSc1nnc(C)n2c1cc1sccc12	none (no result: GAA spleen mod, GLA spleen mod, GLA inh pH 4.5, GAA inh, N370S GC)
CN1C2CC(OC(=O)C(CO)c3ccccc3)C[C@@H]1[C@H]1OC21 (some centres not stated)	none (no result: GAA glycogen mod, GAA inh)
CCN(c1ccc(C)cc1C)S(=O)(=O)c1nnc(NC(=O)c2ccccc2OC)s1	none (no result: GAA spleen mod, GLA spleen mod, GLA inh pH 4.5, GAA inh, N370S GC)
COc1cccc(-n2cc(C(=O)NCc3ccccc3OC)c3ccccc3c2=O)c1	GAA glycogen mod 39.8µM (no result: GAA spleen mod, GLA spleen mod, GLA inh pH 4.5, GAA inh, N370S GC)
Cc1nc(Nc2ccc(O)cc2)c2c3c(sc2n1)CCCC3	GAA glycogen mod 14µM, N370S GC 11µM
CC(C)(C)C(=O)OCCNc1nc(-c2ccccc2)nc2ccccc12	N370S GC 0.891µM
O=C1c2ccccc2C(=O)N1CCc1c[nH]c2ccc(O)cc12	GAA glycogen mod 3.1µM, GAA inh inconclusive

Assay outcomes: PubChem, National Center for Advancing Translational Sciences (NCATS)
